# Laboratory results: PMC7862700, “An all-to-all approach to the identification of sequence-specific readers for epigenetic DNA modifications on cytosine”
# Experiments:
# Assay in all cases: DAPPL (digital affinity profiling via proximity ligation, sequencing); 10 mM Tris-HCl pH 7.5, 50 mM NaCl, 1 mM DTT, 4% glycerol, room temperature, 30 min; GST-TFs on glutathione beads, 16-mer random dsDNA library, 0.1% formaldehyde crosslink after washing; high values mean tight binding
# FEV = target: T1, FEV (Homo sapiens, UniProt Q99581 1-238); details: protein: recombinant; tags: N-terminal GST; dsDNA, one strand shown
# T1 sequence: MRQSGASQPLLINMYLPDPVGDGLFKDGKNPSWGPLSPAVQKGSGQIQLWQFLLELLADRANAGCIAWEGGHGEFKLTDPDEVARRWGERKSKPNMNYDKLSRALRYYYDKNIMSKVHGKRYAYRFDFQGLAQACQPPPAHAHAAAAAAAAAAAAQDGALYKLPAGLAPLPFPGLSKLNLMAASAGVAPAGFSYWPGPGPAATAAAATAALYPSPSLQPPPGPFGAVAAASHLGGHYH
# Method in brief: (§1)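 In yeast, human transcription factors were expressed with a GST fusion, then pulled down on glutathione beads and given DNA barcodes. Pooled with a tag-only sample, they were exposed to 200 nmole of a 16-mer random double-stranded DNA library (Tris/NaCl/DTT/glycerol buffer, room temperature, 30 min), washed, crosslinked with 0.1% formaldehyde, proximity-ligated using BsaI/T4 ligase for 1 h at 37 °C, PCR-amplified and read on an Illumina NextSeq500. Each hexamer's frequency of reads for a factor, divided by the matching frequency for the tag-only sample, gives the binding signal.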
# ETV5 = ETV5 (Homo sapiens, UniProt P41161 1-510); details: protein: recombinant; tags: N-terminal GST; dsDNA, one strand shown
# ETV5, sequence (P41161 whole entry): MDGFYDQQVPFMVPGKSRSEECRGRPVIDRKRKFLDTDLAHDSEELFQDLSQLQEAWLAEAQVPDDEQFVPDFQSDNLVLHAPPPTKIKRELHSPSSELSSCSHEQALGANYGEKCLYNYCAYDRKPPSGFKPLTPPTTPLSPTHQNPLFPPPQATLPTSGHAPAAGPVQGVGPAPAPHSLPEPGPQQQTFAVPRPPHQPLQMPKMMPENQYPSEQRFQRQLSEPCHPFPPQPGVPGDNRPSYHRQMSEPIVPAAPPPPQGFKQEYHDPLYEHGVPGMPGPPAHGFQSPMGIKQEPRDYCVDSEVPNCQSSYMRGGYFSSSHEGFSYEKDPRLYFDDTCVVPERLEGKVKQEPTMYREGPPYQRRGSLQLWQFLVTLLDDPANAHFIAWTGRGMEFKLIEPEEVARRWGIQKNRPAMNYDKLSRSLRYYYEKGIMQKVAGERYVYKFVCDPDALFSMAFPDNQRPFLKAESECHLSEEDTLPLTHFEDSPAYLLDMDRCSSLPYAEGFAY
# Method in brief: as §1
# HSF1 = HSF1 (Homo sapiens, UniProt Q00613 1-529); details: protein: recombinant; tags: N-terminal GST; chain copies: 3; dsDNA, one strand shown
# HSF1, sequence (Q00613 whole entry): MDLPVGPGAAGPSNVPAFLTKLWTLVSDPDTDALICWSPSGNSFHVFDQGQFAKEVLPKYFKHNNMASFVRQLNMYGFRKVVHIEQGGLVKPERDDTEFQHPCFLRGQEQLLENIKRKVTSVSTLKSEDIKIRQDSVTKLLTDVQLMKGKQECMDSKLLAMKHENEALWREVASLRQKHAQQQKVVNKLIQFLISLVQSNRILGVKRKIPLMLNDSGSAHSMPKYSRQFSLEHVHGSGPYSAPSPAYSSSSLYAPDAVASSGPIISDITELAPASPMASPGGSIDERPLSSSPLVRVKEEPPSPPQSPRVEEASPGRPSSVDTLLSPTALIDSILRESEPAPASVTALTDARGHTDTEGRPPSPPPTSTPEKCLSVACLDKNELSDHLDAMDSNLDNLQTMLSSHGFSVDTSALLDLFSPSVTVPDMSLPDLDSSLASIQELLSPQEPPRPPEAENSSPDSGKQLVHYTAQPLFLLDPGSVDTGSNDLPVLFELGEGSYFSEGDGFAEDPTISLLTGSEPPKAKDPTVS
# Method in brief: as §1
# SPIC = target: T2, SPIC (Homo sapiens, UniProt Q8N5J4 1-248); details: protein: recombinant; tags: N-terminal GST; dsDNA, one strand shown
# T2 sequence: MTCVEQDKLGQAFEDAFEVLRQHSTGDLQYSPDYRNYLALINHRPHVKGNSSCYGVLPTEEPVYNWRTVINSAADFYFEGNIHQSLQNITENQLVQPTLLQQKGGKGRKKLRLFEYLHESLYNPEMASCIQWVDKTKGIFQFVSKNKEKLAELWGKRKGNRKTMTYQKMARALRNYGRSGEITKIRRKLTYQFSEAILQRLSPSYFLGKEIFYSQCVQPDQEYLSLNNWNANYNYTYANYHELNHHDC
# Method in brief: as §1
# ELF4 = ELF4 (Homo sapiens, UniProt Q99607 1-663); details: protein: recombinant; tags: N-terminal GST; dsDNA, one strand shown
# ELF4, sequence (Q99607 whole entry): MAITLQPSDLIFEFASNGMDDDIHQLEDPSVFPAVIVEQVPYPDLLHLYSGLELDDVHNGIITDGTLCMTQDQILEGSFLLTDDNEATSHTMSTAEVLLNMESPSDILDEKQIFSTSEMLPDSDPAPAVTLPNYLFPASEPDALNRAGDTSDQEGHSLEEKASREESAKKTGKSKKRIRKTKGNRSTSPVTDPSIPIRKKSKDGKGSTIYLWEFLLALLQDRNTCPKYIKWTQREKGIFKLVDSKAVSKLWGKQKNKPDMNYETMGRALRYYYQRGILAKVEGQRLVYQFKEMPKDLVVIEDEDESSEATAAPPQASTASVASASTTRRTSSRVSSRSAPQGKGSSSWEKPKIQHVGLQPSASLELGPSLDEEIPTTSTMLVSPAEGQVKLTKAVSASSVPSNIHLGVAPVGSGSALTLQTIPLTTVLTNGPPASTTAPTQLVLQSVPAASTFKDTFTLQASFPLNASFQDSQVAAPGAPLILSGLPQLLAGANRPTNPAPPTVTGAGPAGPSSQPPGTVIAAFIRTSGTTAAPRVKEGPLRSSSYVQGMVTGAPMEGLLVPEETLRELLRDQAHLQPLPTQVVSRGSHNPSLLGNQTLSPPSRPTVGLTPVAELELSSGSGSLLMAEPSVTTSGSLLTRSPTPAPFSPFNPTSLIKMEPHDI
# Method in brief: as §1
# ELK4 = target: T3, ELK4 (Homo sapiens, UniProt P28324-2 1-405); details: protein: recombinant; tags: N-terminal GST; dsDNA, one strand shown
# T3 sequence: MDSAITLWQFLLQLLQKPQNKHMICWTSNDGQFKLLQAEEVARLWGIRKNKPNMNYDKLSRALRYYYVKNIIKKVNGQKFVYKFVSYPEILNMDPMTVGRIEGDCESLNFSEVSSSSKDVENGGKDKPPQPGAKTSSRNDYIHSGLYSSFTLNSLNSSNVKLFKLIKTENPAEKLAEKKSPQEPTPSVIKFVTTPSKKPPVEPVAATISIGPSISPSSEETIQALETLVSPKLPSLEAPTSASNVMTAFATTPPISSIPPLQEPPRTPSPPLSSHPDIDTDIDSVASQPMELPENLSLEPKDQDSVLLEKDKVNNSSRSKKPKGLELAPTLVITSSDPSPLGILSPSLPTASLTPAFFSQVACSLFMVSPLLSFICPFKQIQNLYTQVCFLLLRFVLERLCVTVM
# Method in brief: as §1
# ETV2 = target: T4, ETV2 (Homo sapiens, UniProt O00321 1-342); details: protein: recombinant; tags: N-terminal GST; dsDNA, one strand shown
# T4 sequence: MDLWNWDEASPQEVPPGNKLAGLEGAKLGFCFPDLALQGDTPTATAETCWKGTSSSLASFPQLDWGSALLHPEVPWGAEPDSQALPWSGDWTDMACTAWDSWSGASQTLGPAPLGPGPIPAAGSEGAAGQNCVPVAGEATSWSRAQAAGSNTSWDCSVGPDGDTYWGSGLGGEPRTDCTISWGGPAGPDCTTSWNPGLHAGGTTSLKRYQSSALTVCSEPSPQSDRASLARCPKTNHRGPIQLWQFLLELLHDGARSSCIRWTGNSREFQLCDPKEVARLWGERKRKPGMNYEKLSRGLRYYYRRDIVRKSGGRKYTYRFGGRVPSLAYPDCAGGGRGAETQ
# Method in brief: as §1
# ELF3 = target: T5, ELF3 (Homo sapiens, UniProt P78545 1-371); details: protein: recombinant; tags: N-terminal GST; dsDNA, one strand shown
# T5 sequence: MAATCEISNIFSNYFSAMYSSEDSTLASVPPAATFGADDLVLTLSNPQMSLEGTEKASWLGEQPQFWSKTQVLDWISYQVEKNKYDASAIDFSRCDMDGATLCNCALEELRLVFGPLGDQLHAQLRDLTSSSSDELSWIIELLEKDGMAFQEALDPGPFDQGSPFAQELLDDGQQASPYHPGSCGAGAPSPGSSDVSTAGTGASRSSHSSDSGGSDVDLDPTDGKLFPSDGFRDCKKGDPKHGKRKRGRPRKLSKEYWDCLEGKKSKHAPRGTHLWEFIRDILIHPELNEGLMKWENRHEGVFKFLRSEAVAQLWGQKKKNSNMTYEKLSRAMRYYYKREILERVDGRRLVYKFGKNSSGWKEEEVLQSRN
# Method in brief: as §1
# CRX = CRX (Homo sapiens, UniProt O43186 1-299); details: protein: recombinant; tags: N-terminal GST; dsDNA, one strand shown
# CRX, sequence (O43186 whole entry): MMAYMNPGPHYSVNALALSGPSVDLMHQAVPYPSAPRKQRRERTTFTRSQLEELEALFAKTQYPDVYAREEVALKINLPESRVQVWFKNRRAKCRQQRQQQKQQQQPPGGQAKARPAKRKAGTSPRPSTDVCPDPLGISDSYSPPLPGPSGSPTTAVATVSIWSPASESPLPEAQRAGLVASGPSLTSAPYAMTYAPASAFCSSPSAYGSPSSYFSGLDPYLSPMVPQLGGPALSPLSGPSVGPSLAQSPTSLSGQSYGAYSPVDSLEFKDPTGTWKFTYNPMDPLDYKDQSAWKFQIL
# Method in brief: as §1
# ETV1 = ETV1 (Homo sapiens, UniProt P50549 1-477); details: protein: recombinant; tags: N-terminal GST; dsDNA, one strand shown
# ETV1, sequence (P50549 whole entry): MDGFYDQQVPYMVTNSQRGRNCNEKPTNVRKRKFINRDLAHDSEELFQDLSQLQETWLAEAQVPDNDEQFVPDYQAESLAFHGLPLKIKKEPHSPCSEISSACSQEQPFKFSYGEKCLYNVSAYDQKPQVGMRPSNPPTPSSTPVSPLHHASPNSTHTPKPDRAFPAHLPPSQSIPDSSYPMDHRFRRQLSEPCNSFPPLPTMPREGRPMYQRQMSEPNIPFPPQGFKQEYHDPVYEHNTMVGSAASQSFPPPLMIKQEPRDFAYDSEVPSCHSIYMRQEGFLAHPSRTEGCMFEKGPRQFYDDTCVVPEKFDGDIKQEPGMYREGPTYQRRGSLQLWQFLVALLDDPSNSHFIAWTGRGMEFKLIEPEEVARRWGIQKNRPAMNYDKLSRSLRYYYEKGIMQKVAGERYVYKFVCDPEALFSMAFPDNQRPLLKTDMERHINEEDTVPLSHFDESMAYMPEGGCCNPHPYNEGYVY
# Method in brief: as §1
# ERF = target: T6, ERF (Homo sapiens, UniProt P50548 1-548); details: protein: recombinant; tags: N-terminal GST; dsDNA, one strand shown
# T6 sequence: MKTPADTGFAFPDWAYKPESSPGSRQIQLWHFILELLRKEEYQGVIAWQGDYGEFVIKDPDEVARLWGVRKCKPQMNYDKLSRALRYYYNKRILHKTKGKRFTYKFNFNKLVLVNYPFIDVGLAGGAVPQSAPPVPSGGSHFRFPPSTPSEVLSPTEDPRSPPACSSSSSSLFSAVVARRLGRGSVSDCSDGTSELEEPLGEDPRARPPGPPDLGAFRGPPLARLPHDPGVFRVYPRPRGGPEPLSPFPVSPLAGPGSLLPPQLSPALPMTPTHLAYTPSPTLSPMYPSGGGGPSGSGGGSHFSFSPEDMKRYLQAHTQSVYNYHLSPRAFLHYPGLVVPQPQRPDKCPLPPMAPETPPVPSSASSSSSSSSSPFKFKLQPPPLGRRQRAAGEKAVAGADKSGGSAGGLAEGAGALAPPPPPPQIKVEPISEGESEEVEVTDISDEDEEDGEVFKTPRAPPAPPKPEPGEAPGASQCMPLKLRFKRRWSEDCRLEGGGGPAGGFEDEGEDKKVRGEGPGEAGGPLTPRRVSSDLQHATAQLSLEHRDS
# Method in brief: as §1
# ETV3L = target: T7, ETV3L (Homo sapiens, UniProt Q6ZN32 1-361); details: protein: recombinant; tags: N-terminal GST; dsDNA, one strand shown
# T7 sequence: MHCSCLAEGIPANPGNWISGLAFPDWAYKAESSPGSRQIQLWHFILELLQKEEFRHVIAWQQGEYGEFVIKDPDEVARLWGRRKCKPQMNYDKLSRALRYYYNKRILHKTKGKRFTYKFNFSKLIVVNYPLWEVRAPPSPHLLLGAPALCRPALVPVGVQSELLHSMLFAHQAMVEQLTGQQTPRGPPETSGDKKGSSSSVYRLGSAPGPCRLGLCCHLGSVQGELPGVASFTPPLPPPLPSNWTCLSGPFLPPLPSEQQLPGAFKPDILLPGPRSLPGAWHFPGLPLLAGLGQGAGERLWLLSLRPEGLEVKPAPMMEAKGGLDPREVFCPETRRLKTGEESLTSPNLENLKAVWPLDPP
# Method in brief: as §1
# ETS2 = target: T8, ETS2 (Homo sapiens, UniProt P15036 1-469); details: protein: recombinant; tags: N-terminal GST; dsDNA, one strand shown
# T8 sequence: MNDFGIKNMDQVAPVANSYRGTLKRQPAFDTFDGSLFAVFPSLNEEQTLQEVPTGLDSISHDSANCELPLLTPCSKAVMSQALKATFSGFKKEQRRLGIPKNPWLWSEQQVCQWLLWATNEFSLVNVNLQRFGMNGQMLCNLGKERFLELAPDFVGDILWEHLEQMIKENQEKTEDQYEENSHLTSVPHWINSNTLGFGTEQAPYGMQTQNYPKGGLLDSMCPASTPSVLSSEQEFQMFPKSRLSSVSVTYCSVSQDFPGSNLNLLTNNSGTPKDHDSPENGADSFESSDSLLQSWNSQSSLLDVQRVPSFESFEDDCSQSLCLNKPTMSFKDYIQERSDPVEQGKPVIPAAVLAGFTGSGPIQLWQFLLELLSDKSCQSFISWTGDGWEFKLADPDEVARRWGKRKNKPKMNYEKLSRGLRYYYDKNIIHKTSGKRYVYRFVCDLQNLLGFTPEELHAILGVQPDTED
# Method in brief: as §1
# SPDEF = target: T9, SPDEF (Homo sapiens, UniProt O95238 1-335); details: protein: recombinant; tags: N-terminal GST; dsDNA, one strand shown
# T9 sequence: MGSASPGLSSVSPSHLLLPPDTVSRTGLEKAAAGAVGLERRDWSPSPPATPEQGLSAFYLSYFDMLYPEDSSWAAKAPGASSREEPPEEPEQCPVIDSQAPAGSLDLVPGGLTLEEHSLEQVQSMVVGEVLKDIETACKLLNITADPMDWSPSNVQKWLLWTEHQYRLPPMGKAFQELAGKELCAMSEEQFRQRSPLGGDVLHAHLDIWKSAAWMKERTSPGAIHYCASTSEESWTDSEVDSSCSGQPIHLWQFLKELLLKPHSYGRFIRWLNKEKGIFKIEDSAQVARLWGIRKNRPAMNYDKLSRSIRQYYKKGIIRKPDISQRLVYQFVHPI
# Method in brief: as §1
# ETV7 = target: T10, ETV7 (Homo sapiens, UniProt Q9Y603 1-341); details: protein: recombinant; tags: N-terminal GST; dsDNA, one strand shown
# T10 sequence: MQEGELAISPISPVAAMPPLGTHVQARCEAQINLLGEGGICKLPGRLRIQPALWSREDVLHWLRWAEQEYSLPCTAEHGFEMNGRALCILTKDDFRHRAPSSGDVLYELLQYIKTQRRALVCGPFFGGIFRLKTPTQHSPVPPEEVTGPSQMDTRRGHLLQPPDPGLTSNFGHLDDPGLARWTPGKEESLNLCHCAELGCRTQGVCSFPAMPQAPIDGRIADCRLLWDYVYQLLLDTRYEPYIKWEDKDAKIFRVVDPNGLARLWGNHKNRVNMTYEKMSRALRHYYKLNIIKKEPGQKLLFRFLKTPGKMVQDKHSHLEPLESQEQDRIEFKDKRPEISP
# Method in brief: as §1
# ELF5 = target: T11, ELF5 (Homo sapiens, UniProt Q9UKW6-2 1-255); details: protein: recombinant; tags: N-terminal GST; dsDNA, one strand shown
# T11 sequence: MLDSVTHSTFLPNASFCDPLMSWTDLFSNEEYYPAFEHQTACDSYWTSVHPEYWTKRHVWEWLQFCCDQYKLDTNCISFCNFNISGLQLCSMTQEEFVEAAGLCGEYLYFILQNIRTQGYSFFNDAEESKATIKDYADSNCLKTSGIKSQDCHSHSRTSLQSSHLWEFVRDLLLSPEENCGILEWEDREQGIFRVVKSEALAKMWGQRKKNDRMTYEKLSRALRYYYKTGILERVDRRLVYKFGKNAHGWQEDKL
# Method in brief: as §1
# ETV3 = target: T12, ETV3 (Homo sapiens, UniProt P41162-2 1-143); details: protein: recombinant; tags: N-terminal GST; dsDNA, one strand shown
# T12 sequence: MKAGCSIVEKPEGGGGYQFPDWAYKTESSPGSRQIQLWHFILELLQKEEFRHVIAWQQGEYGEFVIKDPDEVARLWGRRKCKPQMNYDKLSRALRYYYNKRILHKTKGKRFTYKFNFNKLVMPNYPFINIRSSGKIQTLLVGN
# Method in brief: as §1
# ETV6 = ETV6 (Homo sapiens, UniProt P41212 1-452); details: protein: recombinant; tags: N-terminal GST; dsDNA, one strand shown
# ETV6, sequence (P41212 whole entry): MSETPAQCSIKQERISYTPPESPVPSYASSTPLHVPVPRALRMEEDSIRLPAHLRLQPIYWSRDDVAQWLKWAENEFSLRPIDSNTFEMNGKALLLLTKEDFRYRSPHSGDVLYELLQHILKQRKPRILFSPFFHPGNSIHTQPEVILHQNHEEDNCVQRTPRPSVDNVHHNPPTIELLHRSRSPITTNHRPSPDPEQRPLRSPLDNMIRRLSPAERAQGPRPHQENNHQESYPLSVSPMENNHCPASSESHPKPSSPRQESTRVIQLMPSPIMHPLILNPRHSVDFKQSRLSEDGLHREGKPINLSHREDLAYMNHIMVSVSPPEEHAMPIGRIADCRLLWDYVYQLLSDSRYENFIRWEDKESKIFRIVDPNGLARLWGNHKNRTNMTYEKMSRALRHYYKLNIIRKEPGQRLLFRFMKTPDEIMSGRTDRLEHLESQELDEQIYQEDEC
# Method in brief: as §1
sequence,measurement,setting,value
TTTTGG,binding signal,FEV,"1.38 fold enrichment (6-mer frequency, TF over GST control)"
same,binding signal,ETV5,"1.55 fold enrichment (6-mer frequency, TF over GST control)"
same,binding signal,HSF1,"1.44 fold enrichment (6-mer frequency, TF over GST control)"
same,binding signal,SPIC,"1.38 fold enrichment (6-mer frequency, TF over GST control)"
same,binding signal,ELF4,"1.41 fold enrichment (6-mer frequency, TF over GST control)"
same,binding signal,ELK4,"1.45 fold enrichment (6-mer frequency, TF over GST control)"
same,binding signal,ETV2,"1.6 fold enrichment (6-mer frequency, TF over GST control)"
same,binding signal,ELF3,"1.44 fold enrichment (6-mer frequency, TF over GST control)"
same,binding signal,CRX,"1.6 fold enrichment (6-mer frequency, TF over GST control)"
same,binding signal,ETV1,"1.55 fold enrichment (6-mer frequency, TF over GST control)"
same,binding signal,ERF,"1.47 fold enrichment (6-mer frequency, TF over GST control)"
same,binding signal,ETV3L,"1.48 fold enrichment (6-mer frequency, TF over GST control)"
same,binding signal,ETS2,"1.55 fold enrichment (6-mer frequency, TF over GST control)"
same,binding signal,SPDEF,"1.36 fold enrichment (6-mer frequency, TF over GST control)"
same,binding signal,ETV7,"1.43 fold enrichment (6-mer frequency, TF over GST control)"
same,binding signal,ELF5,"1.34 fold enrichment (6-mer frequency, TF over GST control)"
same,binding signal,ETV3,"1.36 fold enrichment (6-mer frequency, TF over GST control)"
same,binding signal,ETV6,"1.42 fold enrichment (6-mer frequency, TF over GST control)"
